Measured values from the supplement of paper PMC12282887.
± gives the standard deviation of the averaged measurements.

Tests used:
Assay in all cases: promoter activity interaction Z-score (Lux/OD deviation from empty-vector control); higher = stronger promoter induction by the compound
[1] = test system: E. coli BW25113 acrABp lux reporter
In short: (§1)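 At 37°C, E. coli BW25113 reporter cultures in 40 µl LB Lennox in 384-well plates were read for OD600 and luminescence every 30 min for 12 h. Windows were 0–8 h for wild type and 1–9 h for deletion strains, and wells under 10% of the median growth value were removed. The score is the Z-transformed residual of growth-normalised luminescence against a control fit.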

[2] = test system: E. coli BW25113 marRABp lux reporter
In short: as §1

[3] = test system: E. coli BW25113 micFp lux reporter
In short: as §1

[4] = test system: E. coli BW25113 ompFp lux reporter
In short: as §1

[5] = test system: E. coli BW25113 robp lux reporter
In short: as §1

[6] = test system: E. coli BW25113 soxSp lux reporter
In short: as §1

[7] = test system: E. coli BW25113 tolCp lux reporter
In short: as §1

[8] = 3.7 µg/ml, genetic background: wild type
[9] = 3.7 µg/ml, genetic background: ΔmarA
[10] = 3.7 µg/ml, genetic background: Δrob
[11] = 3.7 µg/ml, genetic background: ΔsoxS
[12] = 7.5 µg/ml, genetic background: wild type
[13] = 7.5 µg/ml, genetic background: ΔmarA
[14] = 7.5 µg/ml, genetic background: Δrob
[15] = 7.5 µg/ml, genetic background: ΔsoxS
[16] = 15 µg/ml, genetic background: wild type
[17] = 15 µg/ml, genetic background: ΔmarA
[18] = 15 µg/ml, genetic background: Δrob
[19] = 15 µg/ml, genetic background: ΔsoxS

CC[C@H]1OC(=O)[C@H](C)[C@@H](O[C@H]2C[C@@](C)(OC)[C@@H](O)[C@H](C)O2)[C@H](C)[C@@H](O[C@@H]2O[C@H](C)C[C@H](N(C)C)[C@H]2O)[C@](C)(OC)C[C@@H](C)C(=O)[C@H](C)[C@@H](O)[C@]1(C)O [Clarithromycin]
promoter activity interaction Z-score [1, 8]: 2.75 ± 0.78 | promoter activity interaction Z-score [1, 9]: -0.666 ± 0.051 | promoter activity interaction Z-score [1, 10]: 2.53 ± 0.28 | promoter activity interaction Z-score [1, 11]: 3.99 ± 2.9 | promoter activity interaction Z-score [1, 12]: 4.86 ± 2 | promoter activity interaction Z-score [1, 13]: 0.0124 ± 0.014 | promoter activity interaction Z-score [1, 14]: 3.88 ± 1.1 | promoter activity interaction Z-score [1, 15]: 5.27 ± 0.95 | promoter activity interaction Z-score [1, 16]: 6.01 ± 2.6 | promoter activity interaction Z-score [1, 17]: 5.11 | promoter activity interaction Z-score [1, 18]: 8.62 ± 0.52 | promoter activity interaction Z-score [1, 19]: 7.67 ± 6.7 | promoter activity interaction Z-score [2, 8]: 2.9 ± 0.24 | promoter activity interaction Z-score [2, 9]: 2.02 ± 0.13 | promoter activity interaction Z-score [2, 10]: 1.54 ± 0.29 | promoter activity interaction Z-score [2, 11]: 2.44 ± 1 | promoter activity interaction Z-score [2, 12]: 3.84 ± 0.18 | promoter activity interaction Z-score [2, 13]: 2.58 ± 0.055 | promoter activity interaction Z-score [2, 14]: 2.57 ± 1.6 | promoter activity interaction Z-score [2, 15]: 4.77 ± 2.4 | promoter activity interaction Z-score [2, 16]: 2.6 ± 3 | promoter activity interaction Z-score [2, 17]: 3.84 | promoter activity interaction Z-score [2, 18]: 4.65 ± 1.9 | promoter activity interaction Z-score [2, 19]: 7.29 ± 0.54 | promoter activity interaction Z-score [3, 8]: 0.345 ± 0.84 | promoter activity interaction Z-score [3, 9]: -0.264 ± 0.18 | promoter activity interaction Z-score [3, 10]: 0.13 ± 0.36 | promoter activity interaction Z-score [3, 11]: 0.346 ± 0.31 | promoter activity interaction Z-score [3, 12]: -0.0809 ± 0.56 | promoter activity interaction Z-score [3, 13]: -0.345 ± 0.18 | promoter activity interaction Z-score [3, 14]: 0.0824 ± 0.022 | promoter activity interaction Z-score [3, 15]: -0.272 ± 0.94 | promoter activity interaction Z-score [3, 16]: -2.17 ± 0.33 | promoter activity interaction Z-score [3, 17]: -0.213 ± 0.3 | promoter activity interaction Z-score [3, 18]: -0.078 ± 0.014 | promoter activity interaction Z-score [4, 8]: 4.02 ± 1.8 | promoter activity interaction Z-score [4, 9]: 2.83 ± 2.5 | promoter activity interaction Z-score [4, 10]: 3.22 ± 1.5 | promoter activity interaction Z-score [4, 11]: 4.01 ± 1.6 | promoter activity interaction Z-score [4, 12]: 4.44 ± 2.9 | promoter activity interaction Z-score [4, 13]: 4.37 ± 4.9 | promoter activity interaction Z-score [4, 14]: 3.77 ± 4.2 | promoter activity interaction Z-score [4, 15]: 3.43 ± 1.9 | promoter activity interaction Z-score [4, 16]: -0.0263 ± 3.9 | promoter activity interaction Z-score [4, 18]: -0.772 | promoter activity interaction Z-score [4, 19]: -2.44 | promoter activity interaction Z-score [5, 8]: -1.9 ± 0.13 | promoter activity interaction Z-score [5, 9]: -2.77 ± 0.23 | promoter activity interaction Z-score [5, 10]: -1.66 ± 0.048 | promoter activity interaction Z-score [5, 11]: -2.35 ± 0.33 | promoter activity interaction Z-score [5, 12]: -2.21 ± 0.12 | promoter activity interaction Z-score [5, 13]: -2.09 ± 0.24 | promoter activity interaction Z-score [5, 14]: -2.11 ± 0.083 | promoter activity interaction Z-score [5, 15]: -1.66 ± 0.9 | promoter activity interaction Z-score [5, 16]: -4.75 ± 0.23 | promoter activity interaction Z-score [5, 17]: -0.357 ± 0.99 | promoter activity interaction Z-score [5, 18]: -1.4 | promoter activity interaction Z-score [6, 8]: 0.201 ± 0.071 | promoter activity interaction Z-score [6, 9]: 0.637 ± 0.17 | promoter activity interaction Z-score [6, 10]: 0.258 ± 0.11 | promoter activity interaction Z-score [6, 11]: 3.14 ± 1.1 | promoter activity interaction Z-score [6, 12]: 1.35 ± 0.47 | promoter activity interaction Z-score [6, 13]: 1.62 ± 0.14 | promoter activity interaction Z-score [6, 14]: 1.1974 ± 0.00038 | promoter activity interaction Z-score [6, 15]: 3.99 ± 0.81 | promoter activity interaction Z-score [6, 16]: 0.664 ± 0.51 | promoter activity interaction Z-score [6, 17]: 2.07 ± 0.33 | promoter activity interaction Z-score [6, 18]: 1.44 ± 0.33 | promoter activity interaction Z-score [6, 19]: 1.96 | promoter activity interaction Z-score [7, 8]: 1.16 ± 0.087 | promoter activity interaction Z-score [7, 9]: 0.114 ± 1.9 | promoter activity interaction Z-score [7, 10]: 0.468 ± 0.18 | promoter activity interaction Z-score [7, 11]: 2.16 ± 2.1 | promoter activity interaction Z-score [7, 12]: 3.8 ± 1.3 | promoter activity interaction Z-score [7, 13]: 1.91 ± 0.99 | promoter activity interaction Z-score [7, 14]: 1.62 ± 0.65 | promoter activity interaction Z-score [7, 15]: 3.3 ± 1.4 | promoter activity interaction Z-score [7, 16]: 0.0472 ± 0.77 | promoter activity interaction Z-score [7, 17]: 0.874 ± 2.2 | promoter activity interaction Z-score [7, 18]: 1.26 ± 0.65 | promoter activity interaction Z-score [7, 19]: 3.6044 ± 0.00012
